# In the supplement of paper PMC8728848:
# About 410 targets per protein were measured; listed, in parts, are those with the strongest signals and a random draw of the rest.
# B1: Apa (Mycobacterium tuberculosis), Rv1860 (protein)
# chain: MHQVDPNLTRRKGRLAALAIAAMASASLVTVAVPATANADPEPAPPVPTTAASPPSTAAAPPAPATPVAPPPPAAANTPNAQPGDPNAAPPPADPNAPPPPVIAPNAPQPVRIDNPVGGFSFALPAGWVESDAAHFDYGSALLSKTTGDPPFPGQPPPVANDTRIVLGRLDQKLYASAEATDSKAAARLGSDMGEFYMPYPGTRINQETVSLDANGVSGSASYYEVKFSDPSKPNGQIWTGVIGSPAANAPDAGPPQRWFVVWLGTANNPVDKGAAKALAESIRPLVAPPPAPAPAPAEPAPAPAPAGEVAPTPTTPTPQRTLPA
# Experiments:
# Experiment in all cases: glycan array binding signal (z-score within array); higher = stronger binding
# Conditions in all cases: glycan notation: IUPAC condensed, linker removed
# [1] = target: Fuc(a1-2)Gal(b1-3)GalNAc(a1-3)[Fuc(a1-2)]Gal(b1-4)Glc
# Summary of the method: (§1)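 The Consortium for Functional Glycomics database supplied 3228 glycan arrays, of which those lacking an available protein sequence were dropped. The binding signal, a within-array Z-score, was averaged across arrays of the same protein sequence and across linkers. Negative scores can be read as non-binding.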
# [2] = target: Fuc(a1-2)Gal(b1-3)GalNAc(b1-3)Gal
# Summary of the method: as §1
# [3] = target: Fuc(a1-2)Gal(b1-4)Glc6S
# Summary of the method: as §1
# [4] = target: Fuc(a1-2)Gal6S(b1-3)GlcNAc6S
# Summary of the method: as §1
# [5] = target: Fuc(a1-2)Gal6S(b1-4)Glc6S
# Summary of the method: as §1
# [6] = target: Fuc(a1-2)[Gal(a1-3)]Gal(b1-3)GlcNAc(b1-2)Man(a1-3)[Fuc(a1-2)[Gal(a1-3)]Gal(b1-3)GlcNAc(b1-2)Man(a1-6)]Man(b1-4)GlcNAc(b1-4)[Fuc(a1-6)]GlcNAc
# Summary of the method: as §1
# [7] = target: Fuc(a1-2)[Gal(a1-3)]Gal(b1-4)[Fuc(a1-3)]Glc
# Summary of the method: as §1
# [8] = target: Fuc(a1-2)[Gal(a1-3)]Gal(b1-4)[Fuc(a1-3)]GlcNAc
# Summary of the method: as §1
# [9] = target: Fuc(a1-2)[GalNAc(a1-3)]Gal(b1-3)GalNAc(a1-3)[Fuc(a1-2)]Gal(b1-4)GlcNAc
# Summary of the method: as §1
# [10] = target: Fuc(a1-2)[GalNAc(a1-3)]Gal(b1-3)GalNAc(b1-3)Gal(a1-4)Gal(b1-4)Glc
# Summary of the method: as §1
# [11] = target: Fuc(a1-2)[GalNAc(a1-3)]Gal(b1-4)GlcNAc
# Summary of the method: as §1
# [12] = target: Fuc(a1-3)[Gal(b1-4)]Glc6S
# Summary of the method: as §1
# [13] = target: Fuc(a1-3)[Gal(b1-4)]GlcNAc(b1-3)Gal(b1-4)[Fuc(a1-3)]GlcNAc
# Summary of the method: as §1
# [14] = target: Fuc(a1-3)[Gal(b1-4)]GlcNAc6S
# Summary of the method: as §1
# [15] = target: Fuc(a1-4)GlcNAc
# Summary of the method: as §1
# [16] = target: Gal(b1-3)GlcNAc(b1-2)Man
# Summary of the method: as §1
# [17] = target: Gal(b1-3)GlcNAc(b1-2)Man(a1-3)[Gal(b1-3)GlcNAc(b1-2)Man(a1-6)]Man(b1-4)GlcNAc(b1-4)GlcNAc
# Summary of the method: as §1
# [18] = target: Gal(b1-3)GlcNAc(b1-3)Gal(b1-3)GlcNAc
# Summary of the method: as §1
# [19] = target: Gal(b1-3)GlcNAc6S
# Summary of the method: as §1
# [20] = target: Gal(b1-4)GalNAc(b1-3)[Fuc(a1-2)]Gal(b1-4)GlcNAc
# Summary of the method: as §1
# [21] = target: Gal(b1-4)GlcNAc(a1-6)Gal(b1-4)GlcNAc
# Summary of the method: as §1
# [22] = target: Gal(b1-4)GlcNAc(b1-2)Man(a1-3)[Gal(b1-4)GlcNAc(b1-2)Man(a1-6)]Man(b1-4)GlcNAc(b1-4)[Fuc(a1-6)]GlcNAc
# Summary of the method: as §1
# [23] = target: Gal(b1-4)GlcNAc(b1-2)[Gal(b1-4)GlcNAc(b1-4)]Man(a1-3)[GlcNAc(b1-4)][Gal(b1-4)GlcNAc(b1-2)[Gal(b1-4)GlcNAc(b1-6)]Man(a1-6)]Man(b1-4)GlcNAc(b1-4)GlcNAc
# Summary of the method: as §1
# [24] = target: Gal(b1-4)GlcNAc(b1-3)Gal(b1-3)GlcNAc
# Summary of the method: as §1
# [25] = target: Gal(b1-4)GlcNAc(b1-3)Gal(b1-4)GlcNAc
# Summary of the method: as §1
# [26] = target: Gal(b1-4)GlcNAc6P
# Summary of the method: as §1
# [27] = target: GalNAc(b1-4)GlcNAc(b1-2)Man
# Summary of the method: as §1
# [28] = target: GalNAc(b1-4)GlcNAc6S
# Summary of the method: as §1
# [29] = target: GalNAc6S(b1-4)GlcNAc
# Summary of the method: as §1
# [30] = target: Glc(b1-4)Glc
# Summary of the method: as §1
binder,measurement,setting,value
B1,glycan array binding signal (z-score),[1],2.08
same,glycan array binding signal (z-score),[2],4.21
same,glycan array binding signal (z-score),[3],-0.06
same,glycan array binding signal (z-score),[4],2.87
same,glycan array binding signal (z-score),[5],1.9
same,glycan array binding signal (z-score),[6],0.338
same,glycan array binding signal (z-score),[7],-0.318
same,glycan array binding signal (z-score),[8],0.273
same,glycan array binding signal (z-score),[9],14.3
same,glycan array binding signal (z-score),[10],5.64
same,glycan array binding signal (z-score),[11],-0.327
same,glycan array binding signal (z-score),[12],0.898
same,glycan array binding signal (z-score),[13],0.272
same,glycan array binding signal (z-score),[14],1.94
same,glycan array binding signal (z-score),[15],-0.036
same,glycan array binding signal (z-score),[16],2.77
same,glycan array binding signal (z-score),[17],-0.376
same,glycan array binding signal (z-score),[18],-0.31
same,glycan array binding signal (z-score),[19],-0.259
same,glycan array binding signal (z-score),[20],5.04
same,glycan array binding signal (z-score),[21],0.281
same,glycan array binding signal (z-score),[22],-0.333
same,glycan array binding signal (z-score),[23],0.024
same,glycan array binding signal (z-score),[24],-0.238
same,glycan array binding signal (z-score),[25],-0.271
same,glycan array binding signal (z-score),[26],-0.455
same,glycan array binding signal (z-score),[27],-0.412
same,glycan array binding signal (z-score),[28],-0.421
same,glycan array binding signal (z-score),[29],2.78
same,glycan array binding signal (z-score),[30],2.25
